“And” between values parts separate entries of the source, which are not always exact repeats. Equal entries are not always repeated. In all, about 5,500 compounds went through this assay and about 2,000 (36%) were called active. Inconclusive results (about 18%) are left out. No stated cut-off is given here; in the data, active means normalized growth mostly below about 0.91 (no sharp cut-off); inconclusive means no clear call, values can overlap the other calls; inactive means mostly above about 0.92. The list shows a part of the results.
Test: chemical genetic growth profiling, strain panel (AID 1159580);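 further: tested at 20 µM; growth read once vehicle control cultures reached saturation at 30 °C; 1 = growth at the plate median or of vehicle wells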
Settings: S. cerevisiae deletion strains, growth OD

Measured: normalized growth

NC(=O)N1c2ccccc2C=Cc2ccccc21
inactive: locus YAL013W, strain DEP1, stronger effect = lower value 1 | locus YAL021C, strain ccr4, stronger effect = lower value 1.03 | locus YAL026C, strain drs2, stronger effect = lower value 1.02 | locus YAL030W, strain snc1, stronger effect = lower value 1.04 | locus YAL040C, strain CLN3, stronger effect = lower value 1.01 | locus YBL061C, strain skt5, stronger effect = lower value 1.03 | locus YBR009C, strain hhf1, stronger effect = lower value 1.02 | locus YBR021W, strain FUR4, stronger effect = lower value 1.03 | locus YBR023C, strain chs3, stronger effect = lower value 1.02 | locus YBR171W, strain sec66, stronger effect = lower value 1.03 | locus YBR229C, strain ROT2, stronger effect = lower value 1.03 | locus YBR231C, strain swc5, stronger effect = lower value 1.04 | locus YBR279W, strain paf1, stronger effect = lower value 1.02 | locus YCL011C, strain gbp2, stronger effect = lower value 1.02 | locus YCL016C, strain dcc1, stronger effect = lower value 1.02 | locus YCL029C, strain bik1, stronger effect = lower value 1.01 | locus YCL061C, strain MRC1, stronger effect = lower value 1.02 | locus YCL069W, strain vba3, stronger effect = lower value 1.03 | locus YCR088W, strain abp1, stronger effect = lower value 1.01 | locus YDL005C, strain med2, stronger effect = lower value 1.02 | locus YDL035C, strain GPR1, stronger effect = lower value 1.07 | locus YDL040C, strain nat1, stronger effect = lower value 1.03 | locus YDL074C, strain BRE1, stronger effect = lower value 1.03 | locus YDL101C, strain DUN1, stronger effect = lower value 1.01 | locus YDL185W, strain tfp1, stronger effect = lower value 0.963 | locus YDL192W, strain arf1, stronger effect = lower value 0.996 | locus YDR001C, strain nth1, stronger effect = lower value 1.01 | locus YDR069C, strain doa4, stronger effect = lower value 1.04 | locus YDR101C, strain arx1, stronger effect = lower value 1.01 | locus YDR137W, strain rgp1, stronger effect = lower value 1.07 | locus YDR159W, strain sac3, stronger effect = lower value 1.03 | locus YDR162C, strain NBP2, stronger effect = lower value 1.03 | locus YDR195W, strain ref2 1.06 | locus YDR297W, strain sur2, stronger effect = lower value 1.02 | locus YDR318W, strain mcm21, stronger effect = lower value 1.01 | locus YDR334W, strain swr1, stronger effect = lower value 1.03 | locus YDR335W, strain msn5, stronger effect = lower value 1.02 | locus YDR363W, strain ESC2, stronger effect = lower value 1 | locus YDR388W, stronger effect = lower value 1.01 | locus YDR392W, strain spt3, stronger effect = lower value 0.984 | locus YDR502C, strain sam2, stronger effect = lower value 0.993 | locus YEL003W, strain gim4, stronger effect = lower value 1.02 | locus YEL037C, strain rad23, stronger effect = lower value 1.02 | locus YEL061C, strain CIN8 (second series), stronger effect = lower value 1.01 | locus YEL061C, strain CIN8, stronger effect = lower value 1.01 | locus YER002W, strain NOP16, stronger effect = lower value 1.04 | locus YER015W, strain faa2, stronger effect = lower value 1.03 | locus YER016W, strain bim1, stronger effect = lower value 1.02 | locus YER110C, stronger effect = lower value 0.979 | locus YER111C, strain swi4, stronger effect = lower value 1.03 | locus YER155C, strain BEM2 (second series), stronger effect = lower value 1.01 | locus YER155C, strain BEM2, stronger effect = lower value 1.01 | locus YER167W, strain BCK2, stronger effect = lower value 1.01 | locus YFR010W, strain ubp6, stronger effect = lower value 1.05 | locus YGL078C, strain dbp3, stronger effect = lower value 0.991 | locus YGL086W, strain mad1, stronger effect = lower value 1.01 | locus YGL167C, strain pmr1, stronger effect = lower value 1.03 | locus YGL173C, strain kem1, stronger effect = lower value 1.04 | locus YGL227W, strain vid30, stronger effect = lower value 1.01 | locus YGL240W, strain doc1, stronger effect = lower value 1.02 | locus YGL248W, strain PDE1, stronger effect = lower value 1.05 | locus YGL253W, strain hxk2, stronger effect = lower value 1.01 | locus YGR078C, strain PAC10, stronger effect = lower value 1.02 and 1.01 | locus YGR135W, strain pre9, stronger effect = lower value 0.99 | locus YGR252W, strain gcn5, stronger effect = lower value 1.06 | locus YHR013C, strain ard1, stronger effect = lower value 1.02 | locus YHR027C, strain rpn1, stronger effect = lower value 1.02 | locus YHR030C, strain SLT2, stronger effect = lower value 1.01 and 1 | locus YHR079C, strain IRE1 (second series), stronger effect = lower value 0.98 | locus YHR079C, strain IRE1, stronger effect = lower value 0.99 | locus YHR094C, strain hxt1, stronger effect = lower value 1 | locus YHR129C, strain ARP1, stronger effect = lower value 0.997 | locus YHR142W, strain chs7, stronger effect = lower value 1.02 | locus YHR200W, strain rpn10, stronger effect = lower value 0.995 | locus YIL066C, strain RNR3, stronger effect = lower value 1.04 | locus YIL073C, strain SPO22, stronger effect = lower value 1.05 | locus YIL125W, strain kgd1, stronger effect = lower value 1 | locus YIR030C, strain dcg1, stronger effect = lower value 0.976 | locus YJL092W, strain hpr5, stronger effect = lower value 1.03 | locus YJL095W, strain BCK1 (second series), stronger effect = lower value 1.03 | locus YJL095W, strain BCK1, stronger effect = lower value 0.972 and 0.988 | locus YJL115W, strain asf1, stronger effect = lower value 1.03 | locus YJL129C, strain trk1, stronger effect = lower value 1.04 | locus YJL134W, strain LCB3, stronger effect = lower value 1.02 | locus YJL154C, strain vps35, stronger effect = lower value 1.01 | locus YJL164C, strain tpk1, stronger effect = lower value 1.01 | locus YJL166W, strain qcr8, stronger effect = lower value 1.02 | locus YJL168C, strain set2, stronger effect = lower value 0.994 | locus YJL187C, strain SWE1 (second series), stronger effect = lower value 1.02 | locus YJR043C, strain POL32, stronger effect = lower value 1.09 | locus YJR066W, strain TOR1, stronger effect = lower value 0.99 | locus YKL009W, strain mrt4, stronger effect = lower value 0.918 | locus YKL068W, stronger effect = lower value 1.01 | locus YKL085W, strain MDH1 (second series), stronger effect = lower value 0.986 | locus YKL085W, strain MDH1, stronger effect = lower value 0.986 | locus YKL160W, strain elf1, stronger effect = lower value 1.03 | locus YKR001C, strain vps1, stronger effect = lower value 0.989 | locus YKR026C, strain gcn3, stronger effect = lower value 1.01 | locus YKR091W, strain srl3, stronger effect = lower value 1.01 | locus YLL001W, strain dnm1, stronger effect = lower value 1.02 | locus YLL026W, stronger effect = lower value 1.03 | locus YLL041C, strain sdh2, stronger effect = lower value 1.02 | locus YLR027C, strain aat2, stronger effect = lower value 1.02 | locus YLR039C, strain RIC1, stronger effect = lower value 1.09 | locus YLR058C, strain SHM2, stronger effect = lower value 1.01 | locus YLR102C, strain apc9, stronger effect = lower value 1.01 | locus YLR113W, strain HOG1, stronger effect = lower value 0.972 | locus YLR221C, strain rsa3, stronger effect = lower value 1.01 | locus YLR258W, strain gsy2, stronger effect = lower value 1.02 | locus YLR262C, strain YPT6 (second series), stronger effect = lower value 1.03 | locus YLR262C, strain YPT6, stronger effect = lower value 1.1 | locus YLR268W, strain sec22, stronger effect = lower value 0.993 | locus YLR320W, strain mms22, stronger effect = lower value 1.03 | locus YLR330W, strain CHS5, stronger effect = lower value 1 | locus YLR342W, strain FKS1 (second series), stronger effect = lower value 1.12 | locus YLR342W, strain FKS1, stronger effect = lower value 1.03 | locus YLR357W, strain rsc2, stronger effect = lower value 1.09 | locus YLR370C, strain arc18, stronger effect = lower value 1.02 | locus YLR371W, strain rom2, stronger effect = lower value 0.994 | locus YLR384C, strain iki3, stronger effect = lower value 1.02 | locus YLR418C, strain cdc73, stronger effect = lower value 0.959 | locus YML016C, strain PPZ1, stronger effect = lower value 1.02 | locus YML032C, strain rad52, stronger effect = lower value 1 | locus YML120C, strain ndi1, stronger effect = lower value 1.03 | locus YML124C, strain tub3, stronger effect = lower value 0.998 | locus YMR058W, strain fet3, stronger effect = lower value 1.01 | locus YMR078C, strain ctf18, stronger effect = lower value 0.989 | locus YMR125W, strain sto1, stronger effect = lower value 1.03 | locus YMR129W, stronger effect = lower value 1.01 | locus YMR205C, strain PFK2, stronger effect = lower value 1.03 | locus YMR223W, strain ubp8, stronger effect = lower value 0.993 | locus YMR231W, strain pep5, stronger effect = lower value 1.03 | locus YMR263W, strain SAP30, stronger effect = lower value 1.01 | locus YMR307W, strain GAS1, stronger effect = lower value 1.18 | locus YNL067W, strain RPL9B, stronger effect = lower value 1.02 | locus YNL071W, strain lat1, stronger effect = lower value 1.02 | locus YNL128W, strain TEP1, stronger effect = lower value 1 | locus YNL175C, strain NOP13, stronger effect = lower value 1.05 | locus YNL183C, strain NPR1, stronger effect = lower value 0.948 | locus YNL197C, strain WHI3, stronger effect = lower value 1.03 | locus YNL209W, strain ssb2, stronger effect = lower value 1.02 | locus YNL224C, strain SQS1, stronger effect = lower value 1.02 | locus YNL233W, strain BNI4, stronger effect = lower value 0.981 | locus YNL248C, strain rpa49, stronger effect = lower value 1.05 | locus YNL250W, strain rad50, stronger effect = lower value 0.98 | locus YNL271C, strain bni1, stronger effect = lower value 0.977 | locus YNL298W, strain CLA4, stronger effect = lower value 0.976 | locus YNL307C, strain MCK1, stronger effect = lower value 1 | locus YNL322C, strain KRE1 (second series), stronger effect = lower value 1.03 | locus YNL322C, strain KRE1, stronger effect = lower value 1.01 | locus YNR049C, strain mso1, stronger effect = lower value 1.03 | locus YNR052C, strain pop2, stronger effect = lower value 0.994 | locus YOL006C, strain TOP1, stronger effect = lower value 1.02 | locus YOL012C, strain htz1 1.53 | locus YOL147C, strain pex11, stronger effect = lower value 0.998 | locus YOR001W, strain rrp6, stronger effect = lower value 1.04 | locus YOR061W, strain CKA2, stronger effect = lower value 1.01 | locus YOR069W, strain VPS5, stronger effect = lower value 1.04 | locus YOR070C, strain gyp1, stronger effect = lower value 1.03 | locus YOR080W, strain dia2, stronger effect = lower value 1.04 | locus YOR083W, strain WHI5 (second series), stronger effect = lower value 0.999 | locus YOR083W, strain WHI5, stronger effect = lower value 1.03 | locus YOR106W, strain vam3, stronger effect = lower value 1.04 | locus YOR136W, strain idh2, stronger effect = lower value 0.997 | locus YOR144C, strain elg1, stronger effect = lower value 1 | locus YOR184W, strain ser1, stronger effect = lower value 0.981 | locus YOR231W, strain MKK1, stronger effect = lower value 1 | locus YOR265W, strain rbl2, stronger effect = lower value 1.03 | locus YOR270C, strain vph1, stronger effect = lower value 1.1 | locus YOR290C, strain snf2, stronger effect = lower value 1.01 | locus YOR316C, strain cot1, stronger effect = lower value 0.998 | locus YPL051W, strain arl3, stronger effect = lower value 1.03 | locus YPL055C, strain LGE1, stronger effect = lower value 1.01 | locus YPL078C, strain atp4, stronger effect = lower value 1.02 | locus YPL106C, strain sse1, stronger effect = lower value 1.05 | locus YPL240C, strain hsp82, stronger effect = lower value 1.02 | locus YPL241C, strain CIN2, stronger effect = lower value 1.02 and 1.01 | locus YPL256C, strain CLN2, stronger effect = lower value 1 | locus YPR119W, strain clb2, stronger effect = lower value 0.996 | locus YPR141C, strain kar3, stronger effect = lower value 0.992 | locus YPR163C, strain tif3, stronger effect = lower value 1 | locus YPR167C, strain met16, stronger effect = lower value 0.991 | strain wtn01, stronger effect = lower value 1.01
